Results filed as inconclusive are left out. Activity calls are given as the source filed them. Calls follow the shape of the dose curve; as a rule, active = well fitted inhibition curve with a large enough effect in the repeat runs; inconclusive = weak or mixed curves; inactive = no such curve, though single readings can be large or run the other way.
% is scaled to controls: 0 for no effect and ±100 for the full control effect; potency is read from the fitted curve at half-maximal effect.

Chain of Cytochrome P450 2C9 (Homo sapiens) (P11712 whole entry, looked up): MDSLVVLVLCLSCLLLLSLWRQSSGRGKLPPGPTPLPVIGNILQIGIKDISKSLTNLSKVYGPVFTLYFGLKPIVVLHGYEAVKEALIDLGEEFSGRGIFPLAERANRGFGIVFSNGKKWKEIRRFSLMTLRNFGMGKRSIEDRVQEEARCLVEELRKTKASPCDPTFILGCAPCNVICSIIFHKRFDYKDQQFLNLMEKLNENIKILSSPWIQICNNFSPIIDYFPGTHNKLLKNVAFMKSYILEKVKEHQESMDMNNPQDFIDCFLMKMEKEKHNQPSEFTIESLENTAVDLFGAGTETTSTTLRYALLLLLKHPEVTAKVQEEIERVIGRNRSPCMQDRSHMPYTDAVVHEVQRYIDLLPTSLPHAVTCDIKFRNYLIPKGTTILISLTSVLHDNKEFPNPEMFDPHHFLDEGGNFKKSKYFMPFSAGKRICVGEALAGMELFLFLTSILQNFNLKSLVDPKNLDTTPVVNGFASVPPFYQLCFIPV
Chain of Cytochrome P450 1A2 (Homo sapiens) (P05177 whole entry, looked up): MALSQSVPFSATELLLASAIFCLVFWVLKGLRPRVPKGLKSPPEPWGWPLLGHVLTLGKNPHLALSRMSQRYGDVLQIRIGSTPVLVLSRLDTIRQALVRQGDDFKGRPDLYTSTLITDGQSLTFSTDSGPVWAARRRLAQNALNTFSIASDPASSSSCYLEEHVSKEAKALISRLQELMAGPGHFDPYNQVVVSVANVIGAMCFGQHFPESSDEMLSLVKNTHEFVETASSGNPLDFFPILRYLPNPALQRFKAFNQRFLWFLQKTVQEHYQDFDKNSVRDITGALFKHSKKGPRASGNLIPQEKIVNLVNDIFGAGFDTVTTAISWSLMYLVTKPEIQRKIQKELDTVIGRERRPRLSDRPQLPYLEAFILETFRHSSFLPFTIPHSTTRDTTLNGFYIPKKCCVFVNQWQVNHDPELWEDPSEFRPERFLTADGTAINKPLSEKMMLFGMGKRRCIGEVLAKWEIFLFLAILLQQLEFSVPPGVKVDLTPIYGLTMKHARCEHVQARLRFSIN
Chain of Cytochrome P450 2C19 (Homo sapiens) (P33261 whole entry, looked up): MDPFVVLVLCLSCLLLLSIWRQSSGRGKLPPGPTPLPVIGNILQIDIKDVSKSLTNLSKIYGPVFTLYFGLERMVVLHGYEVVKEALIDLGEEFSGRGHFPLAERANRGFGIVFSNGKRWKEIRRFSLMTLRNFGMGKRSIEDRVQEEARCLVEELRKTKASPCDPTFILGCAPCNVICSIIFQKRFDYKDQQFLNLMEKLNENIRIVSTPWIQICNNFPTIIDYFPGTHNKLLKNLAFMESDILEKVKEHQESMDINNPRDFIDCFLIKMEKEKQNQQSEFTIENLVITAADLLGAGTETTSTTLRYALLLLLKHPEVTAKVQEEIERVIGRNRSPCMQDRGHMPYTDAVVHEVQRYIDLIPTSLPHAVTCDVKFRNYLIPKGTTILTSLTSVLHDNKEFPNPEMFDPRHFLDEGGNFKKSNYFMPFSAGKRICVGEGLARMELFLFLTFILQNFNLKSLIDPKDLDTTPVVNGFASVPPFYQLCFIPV

For the first assay, the target named is Cytochrome P450 2C19 (Homo sapiens) (UniProt P33261). In words: Cytochrome P450 Family 2 Subfamily C Member 19 (CYP2C19) small molecule antagonists: luciferase reporter qHTS assay (AID 1671197). Also: nearly all actives have a fitted effect of over 65% in size. Particulars: P450-Glo CYP2C19 enzyme, luciferin luminescence, 1 h; series mostly up to 115 µM; activity change, negative = inhibition: at the top concentration. The method, boiled down:
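P450-Glo CYP2C19 screening system; proluciferin substrate; DMSO compound stocks; 10 min RT preincubation; NADPH regeneration, 1 h at 37C; luciferin detection reagent, 20 min RT; luminescence as RLU.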
`CC(C)(c1cc(Br)c(OCC(Br)CBr)c(Br)c1)c1cc(Br)c(OCC(Br)CBr)c(Br)c1` (centres undefined): the “activity change, negative = inhibition” value is -13% [at 52.9 µM] (inactive).

Regarding `O=C1C(c2[nH]c3ccc(S(=O)(=O)O)cc3c2O)=Nc2ccc(S(=O)(=O)O)cc21`, the Potency is 79.6 µM (active).

`C=Cc1ccccc1C=C`: the “activity change, negative = inhibition” value is -26.9% [at 300 µM] (inactive).

With `CC(C)(C)CC(C)(C)c1ccc(Nc2ccc(C(C)(C)CC(C)(C)C)cc2)cc1`, the activity change, negative = inhibition is -21.4% [at 10.5 µM] (inactive).

Consider `O=C(O)O`, for which the Potency was 3.86 µM (active).

Take `O=[N+]([O-])c1ccc(F)c(Cl)c1`: the Potency is 79.9 µM (active).

For the next assay, the target named is Cytochrome P450 2C9 (Homo sapiens) (UniProt P11712). In words: Cytochrome P450 Family 2 Subfamily C Member 9 (CYP2C9) small molecule antagonists: luciferase reporter qHTS assay (AID 1671198). Also: nearly all actives have a fitted effect of over 50% in size. Particulars: P450-Glo CYP2C9 enzyme assay, luciferin luminescence; series mostly up to 115 µM; activity change, negative = inhibition: at the top concentration. The method, boiled down:
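CYP2C9 activity was measured with a P450-Glo proluciferin substrate. Enzyme–substrate mix was held with compound for 10 min at room temperature, then NADPH regeneration solution was added for 1 h at 37C. Luciferin product was read as luminescence.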
For the compound `CC[N+](CC)(CC)CCOc1ccc(/C=C/c2ccccc2)cc1`, the “activity change, negative = inhibition” value is -0.0578% [at 53 µM] (inactive).

For `CC[N+](CC)(CC)CCOC(=O)C(C1CCCC1)C1CCCC1`, the “activity change, negative = inhibition” value is -1.46% [at 53 µM] (inactive).

With `CCN1C(=O)c2ccccc2C1Nc1ccc(OCCN2CCCCC2)cc1` (centres undefined), the “activity change, negative = inhibition” value was -4.69% [at 53 µM] (inactive).

Regarding `ClCCl`, the “activity change, negative = inhibition” value is 2.09% (inactive).

`CN1CCN(Cc2cc(-c3ccc4[nH]c(=O)oc4c3)co2)[C@@H](c2ccc(F)cc2)C1`: the “activity change, negative = inhibition” value is -7.87% (inactive).

As to `COc1ccc(-c2coc3cc(O)ccc3c2=O)cc1`, the Potency is 0.252 µM (active).

With `Cc1c(C)c2c(c(C)c1O)CC[C@@](C)(CCC[C@H](C)CCC[C@H](C)CCCC(C)C)O2`, the “activity change, negative = inhibition” value was -13.9% (inactive).

With `CCC(C)n1ncn(-c2ccc(N3CCN(c4ccc(OC[C@H]5CO[C@](Cn6cncn6)(c6ccc(Cl)cc6Cl)O5)cc4)CC3)cc2)c1=O` (some centres undefined), the Potency is 13.8 µM (active).

Consider `CCCCCCCCCCCCOCCOCCOCCOCCOCCOCCOCCOCCOCCO`, for which the Potency is 15.5 µM (active).

Take `CCc1oc2ccccc2c1C(=O)c1cc(I)c(O)c(I)c1`: the Potency is 1.38 µM (active).

Turning to `CCCCCCCCCCC[C@@H](C[C@@H]1OC(=O)[C@H]1CCCCCC)OC(=O)[C@H](CC(C)C)NC=O`, the Potency was 2.75 µM (active).

Take `O[C@@H]([C@H](O)[C@H](O)CBr)[C@H](O)CBr`: the “activity change, negative = inhibition” value is 2.56% (inactive).

As to `O=c1[nH]c2ccccc2n1CCCN1CCN(C(c2ccccc2)c2ccccc2)CC1`, the Potency was 17.4 µM (active).

Regarding `O=C(Nc1ccc2c(O)c(N=Nc3ccc(N=Nc4ccc(S(=O)(=O)O)cc4)cc3)c(S(=O)(=O)O)cc2c1)c1ccccc1`, the Potency is 20 µM (active).

As to `CCOC(=O)NNc1ccc(N(CC)CC(C)O)nn1` (centres undefined), the “activity change, negative = inhibition” value is -12.7% [at 53 µM] (inactive).

Take `NC[C@H]1O[C@H](O[C@H]2[C@H](O[C@@H]3O[C@H](CO)[C@@H](O)[C@H]3O)C(O)[C@H](N)C[C@@H]2N)[C@H](N)[C@@H](O)[C@@H]1O` (some centres undefined): the activity change, negative = inhibition is 2.46% [at 10.5 µM] (inactive).

Take `CCCCOC(=O)CC`: the “activity change, negative = inhibition” value is -19.3% (inactive).

`CC(CCc1ccccc1)NCC(O)c1ccc(O)c(C(N)=O)c1` (centres undefined): the “activity change, negative = inhibition” value was -17.9% (inactive).

As to `Cc1ccc(C)cc1`, the “activity change, negative = inhibition” value was -0.907% (inactive).

The next assay deals with Cytochrome P450 1A2 (Homo sapiens) (UniProt P05177). In words: Cytochrome P450 Family 1 Subfamily A Member 2 (CYP1A2) small molecule antagonists: luciferase reporter qHTS assay (AID 1671199). Also: nearly all actives have a fitted effect of over 50% in size. Particulars: P450-Glo CYP1A2 enzyme, luciferin luminescence, 1 h; series mostly up to 115 µM; activity change, negative = inhibition: at the top concentration. The method, boiled down:
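P450-Glo CYP1A2, 1536-well qHTS: enzyme/proluciferin substrate + cpd (DMSO), 10 min RT; NADPH regen, 1 h RT; detection reagent, 20 min; luminescence, RLU.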
For the compound `OC1CCC(C2CCCCC2)CC1` (centres undefined), the Potency is 35.6 µM (active).

Consider `CC[N+](CC)(CC)CCOc1ccc(/C=C/c2ccccc2)cc1`, for which the “activity change, negative = inhibition” value was -16.6% [at 53 µM] (inactive).

In the case of `CC(C)CCCCCOC(=O)CCS`, the Potency was 39.9 µM (active).

In the case of `CCN1C(=O)c2ccccc2C1Nc1ccc(OCCN2CCCCC2)cc1` (centres undefined), the “activity change, negative = inhibition” value is 10.2% [at 53 µM] (inactive).

For the compound `ClCCl`, the “activity change, negative = inhibition” value was 0.961% (inactive).

Regarding `CN1CCN(Cc2cc(-c3ccc4[nH]c(=O)oc4c3)co2)[C@@H](c2ccc(F)cc2)C1`, the “activity change, negative = inhibition” value is -18.8% (inactive).

On to `COc1ccc(-c2coc3cc(O)ccc3c2=O)cc1`, for which the Potency is 12.6 µM (active).

Turning to `Cc1c(C)c2c(c(C)c1O)CC[C@@](C)(CCC[C@H](C)CCC[C@H](C)CCCC(C)C)O2`, the “activity change, negative = inhibition” value is -23.8% (inactive).

For `CCC(C)n1ncn(-c2ccc(N3CCN(c4ccc(OC[C@H]5CO[C@](Cn6cncn6)(c6ccc(Cl)cc6Cl)O5)cc4)CC3)cc2)c1=O` (some centres undefined), the “activity change, negative = inhibition” value is 1.42% [at 53 µM] (inactive).

`CCc1oc2ccccc2c1C(=O)c1cc(I)c(O)c(I)c1`: the “activity change, negative = inhibition” value was 15.4% [at 53 µM] (inactive).

On to `CCCCCCCCCCC[C@@H](C[C@@H]1OC(=O)[C@H]1CCCCCC)OC(=O)[C@H](CC(C)C)NC=O`, for which the Potency was 24.5 µM (active).

With `O[C@@H]([C@H](O)[C@H](O)CBr)[C@H](O)CBr`, the Potency is 70.9 µM (active).

Consider `O=c1[nH]c2ccccc2n1CCCN1CCN(C(c2ccccc2)c2ccccc2)CC1`, for which the “activity change, negative = inhibition” value was -13.9% [at 53 µM] (inactive).

Turning to `O=C(Nc1ccc2c(O)c(N=Nc3ccc(N=Nc4ccc(S(=O)(=O)O)cc4)cc3)c(S(=O)(=O)O)cc2c1)c1ccccc1`, the Potency was 35.6 µM (active).

Values taken from PubChem BioAssay (Tox21).
